Bioassay records (PubChem)
Hedgehog inh: Hedgehog pathway signaling inhibitors, primary screen, luminescence, Shh-LIGHT2 cells, Gli-luciferase; AID 2313, 2010; actives 2.1% (n = 22,000); Shh-LIGHT2 Gli-luciferase reporter, 30 h; inhibition, % (concentration not given with the values);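 active = mean inhibition across valid replicates above about 65%, limit read from the data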;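 note: pathway switched on by Shh-conditioned medium diluted 1 in 25 in low serum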
YB-1 expression: inhibitors of YB-1 gene expression, primary screen, cell-based, fluorescence; U2OS, qRT-PCR YB-1 vs CDIP delta delta Cp, 16 h; stronger effect = higher value; zero = DMSO, each unit about twofold; delta delta Cp (YB-1 minus CDIP) (test concentration not listed); actives 0.37% (n = 30,000); AID 434959, 2010;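 active = delta delta Cp rounded down to an integer at or above 3, about 3 SD of DMSO wells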;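 note: higher means less YB-1 transcript or more CDIP transcript relative to DMSO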
MITF inhib: inhibitors of MITF, primary screen, MITF inhibitor project, cell-based, luminescence; inhibition, % (no concentration beside the values); actives 0.28% (n = 37,000); TRPM1 promoter luciferase, 24 h; in the data active = inhibition above about 85%;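 note: human melanocyte line stably carrying TRPM1 promoter luciferase reporter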
PD-1 reversal: activators reversing PD-1 mediated T-cell inhibition, primary screen, luminescence, primary human CD4 T cells, PD-L1 beads; CellTiter-Glo 96 h; activation, % (test concentration not listed); 29,000 tested, under 10 active; AID 2316, 2010; call rule not given here;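 note: 0% = median vehicle wells and 100% = positive control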
NOMO-1 viab: NOMO-1 AML cell viability reduction, primary screen, STK33 inhibitor project, CellTiter-Glo luminescence. NOMO-1 AML viability, 72 h. inhibition, % (no concentration beside the values). actives 7.5% (n = 37,000). AID 2330, 2010; in the data active = inhibition above about 80%
* marks the source's active call; other numbers are inactive results; . = no result shown; ! = not active in a repeat. Hits are enriched below; roughly 7.4% of the tested compounds scored in any of these assays.

SMILES	Hedgehog inh	YB-1 expression	MITF inhib	PD-1 reversal	NOMO-1 viab
C[C@@H]1CCCCO[C@@H](CN(C)C(=O)Nc2ccccc2)[C@@H](C)CN([C@H](C)CO)C(=O)c2cc(NC(=O)Nc3cccc4ccccc34)ccc2O1	-14	-0.17	-7	-1	12
C[C@H]1CN([C@@H](C)CO)C(=O)c2cc(NC(=O)Nc3ccc4c(c3)OCO4)ccc2O[C@@H]1CN(C)C(=O)Nc1cccc2ccccc12	-25	-0.012	3	0	13
CCN(CC)CCNc1ncnc2c1sc1nc(N3CCCC3)c3c(c12)CC(C)(C)OC3	.	.	-23	-10	113*
C[C@@H]1CN([C@H](C)CO)C(=O)Cc2cc(NS(=O)(=O)c3ccc(Cl)cc3)ccc2O[C@@H]1CN(C)Cc1ccc(Cl)c(Cl)c1	26	-3.7	-3	-3	117*
C[C@H](CO)N1C[C@H](C)[C@H](CN(C)S(=O)(=O)c2cn(C)cn2)Oc2c(NS(=O)(=O)c3cn(C)cn3)cccc2C1=O	-13	1.9	-13	3	5
CC1(C)C(=O)C=CC2(C)C1CC(O)C1(C)C3=CCC(c4ccoc4)C3(C)CCC21 (centres undefined)	-15	-0.23	77	-11	119*
CC1(C)CC[C@]2(C(=O)O[C@@H]3O[C@H](CO)[C@@H](O)[C@H](O)[C@H]3O)CC[C@]3(C)C(=CCC4[C@@]5(C)C[C@@H](O)[C@H](O)[C@@](C)(COC(=O)c6cc(O)c(O)c(O)c6)C5[C@H](O)C[C@]43C)[C@@H]2C1 (some centres undefined)	5	0.3	2	-1	109*
Cc1noc(C)c1S(=O)(=O)Nc1ccc2c(c1)CC(=O)N([C@H](C)CO)C[C@@H](C)[C@H](CN(C)Cc1ccccc1)O2	4	0.019	-3	.	18
O=C(CCCCC(=O)NN=C1CCCC1)NO	.	-0.22	.	.	.
COc1cc(OC)c(O[C@@H]2O[C@H](COC(=O)c3cc(O)c(O)c(O)c3)[C@@H](O)[C@H](O)[C@H]2O)c(OC)c1	9	5.6*	7	-2	35
Cc1ccc(S(=O)(=O)Nc2cccc3c2O[C@@H](CN(C)Cc2ccncc2)[C@H](C)CN([C@H](C)CO)C3=O)cc1	-6	0.19	-4	1	-19
C[C@@H]1CN([C@H](C)CO)C(=O)Cc2cc(NC(=O)c3ccncc3)ccc2O[C@@H]1CN(C)Cc1ccc(C(=O)Nc2ccccc2N)cc1	.	-0.18	-12	0	61
C=C[C@]1(C)C[C@H](O)[C@H]2C(=C)C(=O)O[C@@H]2[C@H]1C(=C)CO	-10	0.56	0	-1	53
C[C@H](CO)N1C[C@H](C)[C@H](CN(C)Cc2ccc3c(c2)OCO3)Oc2ccc(NC(=O)NC3CCCCC3)cc2C1=O	.	-0.29	4	1	94*
Cc1ccc2nc(SCC(=O)NCc3ccccc3)[nH]c2c1	.	.	-8	2	12
C[C@@H]1CN([C@H](C)CO)C(=O)c2cc(NC(=O)Cc3cn(C)c4ccccc34)ccc2O[C@H]1CN(C)Cc1ccc(-c2ccccc2)cc1	.	0.096	21	-4	96*
Cc1ccc(S(=O)(=O)Nc2ccc3c(c2)CC(=O)N([C@H](C)CO)C[C@@H](C)[C@H](CN(C)CC2CCCCC2)O3)cc1	19	0.002	5	1	84*
COc1ccc(CN(C)C[C@H]2OCc3cnnn3CCCC(=O)N([C@@H](C)CO)C[C@@H]2C)cc1	.	0.14	.	.	.
Cn1c(-c2nonc2NC(=O)c2ccccc2Br)nc2ccccc21	.	.	15	0	29
Cc1cccc2c1N(C)C(=O)C2(O)CC(=O)c1ccco1 (centres undefined)	.	.	-10	-1	84*
Cc1cc(N(CC(=O)Nc2ccc(F)c(Cl)c2)S(C)(=O)=O)ccc1Br	.	.	47	-8	93*
C[C@@H]1CN([C@@H](C)CO)C(=O)c2cccc(NC(=O)Nc3ccc(F)cc3)c2O[C@H]1CN(C)Cc1ccc(C(F)(F)F)cc1	-12	0.62	46	-7	103*
C[C@@H]1CN([C@@H](C)CO)C(=O)c2cccc(NC(=O)CCCCCC(=O)Nc3ccccc3N)c2O[C@H]1CN(C)Cc1ccc(Oc2ccccc2)cc1	.	-0.27	64	-4	141*
CC(=O)[C@@]1(O)CC[C@H]2[C@@H]3C[C@H](C)C4=CC(=O)C=C[C@]4(C)[C@@]3(F)[C@@H](O)C[C@@]21C	67*	-0.14	-36	.	-13
